An excerpt weighted towards active compounds, which were near 9.9% of everything screened.
KB-V1 MDR tox = qHTS assay for MDR1-selective chemotherapeutics: Primary screen using the drug-selected MDR subline cells KB-V1. hit rate 3.4% among 400,000. Potency, µM (top dose mostly 46.1 µM), actives largely listed as cytotoxic. KB-V1 MDR cells viability, CellTiter-Glo, 72 h; also: potency is read from the fitted curve at half-maximal effect; % is scaled to controls: 0 for no effect and ±100 for the full control effect; nearly all actives have a fitted effect of over 60% in size
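Cells of the MDR subline KB-V1 are plated, dosed with compound at multiple concentrations, and incubated 72 h at 37 degrees C; CellTiter-Glo is then added and luminescence read after 10 min.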
MCF10A rereplic = A quantitative high throughput screen for small molecules that induce DNA re-replication in MCF 10a normal breast cells. MCF 10A DNA re-replication, Hoechst nuclear intensity, 48 h. Potency, µM (doses to about 46.1 µM), without a hit: top-dose activity, positive = re-replication, most hits filed as activators. hit rate 2.9% among 350,000; also: potency is read from the fitted curve at half-maximal effect; % of control where 0% means no effect; nearly all actives have a fitted effect of over 50% in size
SW480 rerep = A quantitative high throughput screen for small molecules that induce DNA re-replication in SW480 colon adenocarcinoma cells. SW480 DNA re-replication, Hoechst DNA content imaging, 48 h. Potency, µM (titrated, usually from 46.1 µM), without a hit: at the top dose re-replication activation, usual class: activators. hit rate 1.8% among 340,000. AID 624297, 2012; also: potency is read from the fitted curve at half-maximal effect; % of control where 0% means no effect; nearly all actives have a fitted effect of over 55% in size
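250 cells/well; 23 nL cpd via pin tool; 48 hr, 37 C, 5% CO2; Hoechst 40 min; imager read of total nuclear intensity, ex 405/em 500-530 nm.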
IL-1B inflam inh = qHTS for Inhibitors of Inflammasome Signaling: IL-1-beta AlphaLISA Primary Screen | THP-1 LPS/ATP IL-1B secretion, AlphaLISA, 16 h; active compounds read low | activity change, % at 57.5 µM | hit rate 4.7% among 360,000; in the data active = activity change below about -50%; inconclusive = mostly about -30% to -49%; also: % is scaled to controls: 0 for no effect and ±100 for the full control effect
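THP-1 cells pretreated 1 hr with compounds (up to 57.5 uM final), then stimulated with LPS (250 ng/mL final) plus ATP (1.25 mM final); secreted IL-1B measured by AlphaLISA after 16 hr, decreased signal indicating inhibition.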
KB-3-1 tox = qHTS assay for MDR1-selective chemotherapeutics: Primary screen using the parental adenocarcinoma cell KB-3-1 | KB-3-1 viability, CellTiter-Glo ATP luminescence, 72 h | Potency, µM (titrated, usually from 46.1 µM), hits mostly cytotoxic | hit rate 1.4% among 400,000 | AID 1347075, 2019; also: potency is read from the fitted curve at half-maximal effect; % is scaled to controls: 0 for no effect and ±100 for the full control effect; nearly all actives have a fitted effect of over 60% in size
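72 h, 37 °C compound treatment of KB-3-1 parental cells; CellTiter-Glo added, 10 min, luminescence read. Data corrected against DMSO-only plates and normalized before curve fitting.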
* = called active by the depositor; i = inactive; ? = inconclusive; nt = no result given. Unless noted, calls follow the shape of the dose curve; as a rule, active = well fitted curve in the direction sought with a large enough effect; inconclusive = small, poorly fitted or top-dose-only effect, or another doubt; inactive = no such curve, though single readings can be large; an effect the other way counts as inactive or inconclusive.

SMILES	KB-V1 MDR tox	MCF10A rereplic	SW480 rerep	IL-1B inflam inh	KB-3-1 tox
O=C1OC(c2ccccc2)(c2cc(Br)ccc2O)c2ccccc21 (stereo unspecified)	?	?	?	-92*	i
COc1ccc(C(=O)C2CCCN(S(=O)(=O)c3ccc(C(C)=O)cc3)C2)c(C)c1 (stereo unspecified)	?	-1%	-6%	?	?
O=C(Nc1cccn(Cc2ccccc2)c1=O)NC1CCCCC1	4.1µM*	9%	5%	-8	i
COc1ccc(S(=O)(=O)Nc2cc(-c3cn4ccc(C)cc4n3)ccc2C)cc1OC	i	nt	nt	nt	i
Cc1ccc(/C(=N\O)c2oc3c(C)c4oc(=O)cc(C)c4cc3c2C)cc1	?	?	28%	-29	?
CCOC(=O)C1=C(O)CSC1=Nc1cccc2ccccc12	23µM*	3%	-41%	-1	i
COCCCNC(=O)C1CCN(c2nc3ccc(Cl)cc3[nH]2)CC1	?	nt	nt	nt	i
CSc1ccccc1NC(=S)N/N=C/c1cccn1Cc1ccc(F)cc1	?	?	0%	28	i
CC(C)Cn1c2c(c(O)c(C(=O)Nc3nccs3)c1=O)CCCC2	7.3µM*	7%	?	8	?
COc1ccc(N2CCN(C(=O)C3CCCN(S(=O)(=O)c4ccc5c(c4)oc(=O)n5C)C3)CC2)cc1 (stereo unspecified)	i	1%	-16%	32	i
CN(CC(O)COc1ccc2ccccc2c1)C1CCCCC1 (stereo unspecified)	i	?	6%	-82*	i
CCOC(=O)C(NC(=O)c1ccccc1)(OCC1(CC)COC1)C(F)(F)F (stereo unspecified)	18µM*	0%	-3%	12	i
C=CCN1C(=O)S/C(=C\c2ccc3c(c2)n(C)c(=O)n3C)C1=O	18µM*	3%	6%	2	i
CN(CC1CCOCC1)C(=O)CC1C(=O)NCCN1Cc1ccc(F)c(F)c1 (stereo unspecified)	i	6%	-7%	9	i
Cc1cc(NC(=O)CS(=O)(=O)c2ccc(Cl)cc2)no1	i	-6%	9%	-4	i
COc1ccc(S(=O)(=O)Nc2ccc(N3CCOCC3)cc2)cc1	i	7%	7%	-3	i
Nc1nc(SCc2ccc(Cl)c(Cl)c2)n[nH]1	i	-7%	5%	10	i
CC(C)C1OC(c2cccc(NC(=O)c3cccs3)c2)OCC1(C)C (stereo unspecified)	?	?	1%	-75*	?
O=C(c1cccc(OC2CCN(Cc3ccc(F)cc3)CC2)c1)N1CCCC1	i	?	3%	0	i
Cc1ccc(Nc2ncnc3ccccc23)cc1	?	-18%	8%	-28	i
C=CCn1c(-c2cc(OC)cc(OC)c2)n[nH]c1=S	i	-3%	1%	1	i
CC(C)Sc1nc2c(cnn2-c2ccccc2)c(=O)[nH]1	i	15%	0%	-7	i
O=C(c1ccc(Cl)cc1)C1CCCN(Cc2cnn(-c3ccccc3)c2)C1 (stereo unspecified)	?	?	-6%	-98*	i
CN(C)C(CNC(=O)c1ccc(Cl)c(S(=O)(=O)N2CCCCCC2)c1)c1ccccc1 (stereo unspecified)	i	-6%	?	-59*	i
O=C(CCC1CCCN(C(=O)c2ccccc2Cl)C1)N1CCN(c2ccccn2)CC1 (stereo unspecified)	15µM*	5%	2%	0	?
SMILES	KB-V1 MDR tox	MCF10A rereplic	SW480 rerep	IL-1B inflam inh	KB-3-1 tox
COc1ccc2c(c1)c(=O)c(C(=O)c1ccccc1)cn2Cc1ccc(C)cc1	18µM*	?	?	-4	?
CC(C)(C)C(=O)Nc1ccc(/C=C/C(=O)c2ccco2)cc1	i	?	24%	-102*	i
O=C(NCC1CCCO1)c1cccc(S(=O)(=O)N(Cc2ccccc2)c2ccccc2)c1 (stereo unspecified)	8.2µM*	20%	-4%	3	i
Nc1ncnc2c1nc(-c1ccccc1)n2C1OC(CO)C(O)C1O (stereo unspecified)	i	nt	nt	-50*	i
O=C(CN1C(=O)C2(OCCO2)c2ccccc21)c1ccc(Cl)cc1	21µM*	13%	0%	3	i
COc1ccc(-c2cncc3nccn23)cc1OC	i	nt	nt	-6	i
Cc1cc(C(C2C(=O)CC(C)(C)CC2=O)C2C(=O)CC(C)(C)CC2=O)cc(C)c1OC(F)F	i	-6%	8%	-13	i
COc1ccc(OC)c(N(CC(=O)N2CCN(c3cc(Cl)ccc3C)CC2)S(C)(=O)=O)c1	23µM*	9%	-2%	-29	i
CS(=O)(=O)N1CCN(c2ccc(C(=O)NC34CC5CC(CC(C5)C3)C4)cc2[N+](=O)[O-])CC1	i	-1%	-4%	26	i
Cc1ccc(NC(=O)CN2CCSc3ccc(S(=O)(=O)N4CCCC4)cc32)cc1	12µM*	nt	nt	nt	i
Cc1ccccc1Nc1nc(NCc2ccco2)c2ccccc2n1	12µM*	?	?	-102*	?
CC1CCC(C(C)C)C(OC(=O)CSc2nnc(N)s2)C1 (stereo unspecified)	i	?	13%	14	i
Cc1c(N=N/C(C(=O)Nc2ccccc2)=C(/O)c2ccccc2)c(=O)n(-c2ccccc2)n1C	i	-18%	6.5µM*	-1	i
COc1ccccc1/C=N/NC(=O)CC(=O)NCCc1ccccc1	i	0%	-8%	nt	i
CCOC(=O)c1c(NC(=O)CN2C(=O)NC3(CCCC3)C2=O)sc(C)c1CC	?	10%	7%	-57*	i
COc1ccccc1CNC(=O)C(=O)NCC1OCCN1S(=O)(=O)c1ccc(Br)cc1 (stereo unspecified)	?	0%	23µM*	i	i
N#Cc1c(-c2ccccc2)nc(SCC(=O)N2c3ccccc3Sc3ccccc32)[nH]c1=O	i	21µM*	9%	-20	i
COc1cccc(-n2c(=O)c3c(C)c(C)sc3n(CC(=O)NCc3ccc(C)cc3)c2=O)c1	i	nt	nt	nt	i
Cc1cccc2sc(N(CCCN(C)C)C(=O)CN3C(=O)c4ccccc4C3=O)nc12	i	-2%	2%	-8	i
CCOc1ccc(C(=O)N/N=C/c2ccccc2[N+](=O)[O-])cc1	?	-3%	-7%	-4	i
Cc1sc(C(C2C(=O)CC(C)(C)CC2=O)C2C(=O)CC(C)(C)CC2=O)cc1[N+](=O)[O-]	i	?	13%	-94*	i

Screens deposited in PubChem by National Center for Advancing Translational Sciences (NCATS).
